# Screening results (PubChem BioAssay)
# HCV inh: HCV inhibition; Huh7.5.1 HCVcc-Cre infection, luciferase reporter, 44 h; Potency, µM (titrated, usually from 41.8 µM), inactives show top-dose activity change, negative = inhibition, actives largely listed as inhibitors; 340,000 compounds, 3.4% hits
#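 Antiviral activity was scored by luciferase reporter output from cells infected with HCVcc-Cre (~0.5 moi) in presence of compound, 44 h infection period, cells seeded 1,000/well 4 h prior.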
# AmpC inh no detg: AmpC beta-lactamase inhibition without detergent; AmpC nitrocefin hydrolysis, absorbance 480 nm, 0.0001% Triton; P00811; 330,000 compounds, 0.52% hits; Potency, µM (top dose mostly 57.1 µM), inactives show at the highest dose activity change, negative = inhibition, most hits filed as inhibitors;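 further: plate controls were no compound for no effect and no enzyme for full effect; nearly all actives have a fitted effect of over 20% in size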
# Target sequence (P00811 whole entry, looked up): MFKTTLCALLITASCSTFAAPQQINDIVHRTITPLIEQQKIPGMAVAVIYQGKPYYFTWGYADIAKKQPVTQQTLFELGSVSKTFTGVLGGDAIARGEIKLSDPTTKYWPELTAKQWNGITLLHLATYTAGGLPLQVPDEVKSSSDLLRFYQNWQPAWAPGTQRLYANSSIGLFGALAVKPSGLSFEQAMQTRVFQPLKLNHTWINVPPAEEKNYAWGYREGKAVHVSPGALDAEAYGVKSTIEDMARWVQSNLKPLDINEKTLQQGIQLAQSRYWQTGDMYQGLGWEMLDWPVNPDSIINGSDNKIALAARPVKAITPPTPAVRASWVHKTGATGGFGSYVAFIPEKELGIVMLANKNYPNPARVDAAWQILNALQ
#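 AmpC (5.3 nM in the dispensed reagent) in 20 mM phosphate pH 7.0 with 0.01% (detergent screen) or 0.0001% Triton X-100 was preincubated with compounds for 15 min at room temperature. Nitrocefin was then added from an 800 uM solution, and hydrolysis was followed at 480 nm.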
# Pf growth 48h: P. falciparum growth inhibition at 48 hours (one generation); P. falciparum luciferase growth in erythrocytes, 48 h; Potency, µM (doses to about 28.7 µM), without a hit: top-dose activity change, negative = inhibition, hits mostly inhibitors; 310,000 compounds, 5.9% hits; AID 504832
#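 Erythrocytes infected with P. falciparum carrying an integrated firefly luciferase reporter (2% hematocrit, 0.1% parasitemia final) were exposed to compounds in RPMI 1640 with 0.5% Albumax at 37 C, 5% CO2. Growth inhibition was scored as reduced luminescence.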
# AMA1-RON2 inh: inhibitors of Plasmodium falciparum AMA1-RON2 interaction. 360,000 compounds, 0.2% hits. AlphaScreen AMA1-biotinylated RON2 peptide binding. Potency, µM (top dose mostly 58.2 µM), for inactives: at the highest dose activity change, negative = inhibition, usual class: inhibitors. AID 720542;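 further: 0% = vehicle wells and -100% = peptide control; nearly all actives have a fitted effect of over 45% in size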
#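 AMA1 (3D7) with his tag at 25 nM final met compounds first, then biotinylated RON2 peptide at 25 nM; detection used donor plus acceptor beads, 10 µg/mL apiece, read by AlphaScreen after 30 min at room temperature.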
# AmpC inh detg: blocks E. coli AmpC beta-lactamase in detergent assay | AmpC hydrolysis of nitrocefin, absorbance 480 nm, 0.01% Triton | Potency, µM (doses to about 114 µM), for inactives: top-dose activity change, negative = inhibition, most hits filed as inhibitors | 370,000 compounds, 0.041% hits;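 further: 0% = no-compound wells and -100% = no-enzyme wells; nearly all actives have a fitted effect of over 25% in size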
#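 AmpC (5.3 nM in the dispensed reagent) in 20 mM phosphate pH 7.0 with 0.01% (detergent screen) or 0.0001% Triton X-100 was preincubated with compounds for 15 min at room temperature. Nitrocefin was then added from an 800 uM solution, and hydrolysis was followed at 480 nm.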
# Pf growth 96h: inhibits malaria parasite growth, 96 h | P. falciparum luciferase reporter growth, 96 h | Potency, µM (titrated, usually from 28.7 µM), inactives show at the highest dose activity change, negative = inhibition, usual class: inhibitors | 320,000 compounds, 6.9% hits
#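 Delayed-death screen, second-generation endpoint: infected erythrocytes, 2% hematocrit, 0.05% parasitemia final; 96 hours at 37 C, 5% CO2; luciferase detection reagent; luminescence decrease equals reduced growth.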
# * hit, by the source's call; u = inconclusive; x = not tested or not shown; [ ] = another dose, or the depositor's remark. This is a sample that favours compounds with a hit; in the whole collection about 11% have one here. The call rests on the fitted dose curve; in most records, active means well fitted curve in the direction sought with a large enough effect; inconclusive means small, poorly fitted or top-dose-only effect, or another doubt; inactive means no such curve, though single readings can be large; an effect the other way counts as inactive or inconclusive. Unless noted, on the % scale 0 is the no-effect control and ±100 the full control effect; potency means the concentration at half of the fitted maximal effect.
SMILES,HCV inh,AmpC inh no detg,Pf growth 48h,AMA1-RON2 inh,AmpC inh detg,Pf growth 96h
CC1CC(C)CN(C(=O)c2ccc3c(c2NCCO)C(=O)c2ccccc2C3=O)C1 (stereo not drawn),u,129%,x,22µM*,-8%,x
CCOC(=O)N1CCc2c(sc(NC(=O)C3=COCCO3)c2C(N)=O)C1,x,-5%,u,38%,u,u
Cc1cc2c(C(C)C)c(O)c(O)c(C=O)c2c(O)c1-c1c(C)cc2c(C(C)C)c(O)c(O)c(C=O)c2c1O,u,-48%,13µM*,x,-8%,5.2µM*
Cn1nc([N+](=O)[O-])nc1S(C)(=O)=O,10µM*,-16%,-6%,-10%,-1%,4.7µM*
Cc1ccc(NC(=O)C2CCCN(c3ncnc4onc(C)c34)C2)c(Cl)c1 (stereo not drawn),x,x,x,x,-9%,x
Cc1ccc(N2C(=O)N(CC(=O)Nc3ccccc3C)C(=O)C2C)cc1 (stereo not drawn),-9%,-18%,11%,-1%,-12%,-15%
COc1cc(CNC(=O)c2ccc3c(c2)N(C)C(=O)C2CCCCN32)cc(OC)c1OC (stereo not drawn),x,x,x,x,16%,x
CCOc1ccc2nc(NC3=NC(C)(C)C=C(C)N3)nc(C)c2c1,u,-32%,x,9%,-2%,u
O=C(CCC(=O)N1CCOc2ccc(Cl)cc21)NCCCN1CCN(Cc2ccccc2)CC1,-19%,144%,u,-5%,-2%,59%
COc1ccc(OC)c(S(=O)(=O)Nc2cccc3c(O)cccc23)c1,-9%,x,x,-1%,x,x
COc1ccc(NS(=O)(=O)c2cc(NC(=O)c3cc(=O)c4ccccc4o3)ccc2OC)cc1,-14%,-38%,8.3µM*,-19%,8%,u
CCCCCCOC(=O)CCn1[nH]c(=O)c2ccccc2c1=O,-3%,-11%,u,0%,u,88%
CCCOC(=O)c1cccc(Nc2nc(CCC)cc(=O)[nH]2)c1,x,x,x,x,-6%,x
COc1ccc(NS(=O)(=O)c2cccc(C(=O)NCC(c3ccco3)N3CCCC3)c2)cc1 (stereo not drawn),-5%,-19%,u,69%,u,15µM*
COc1ccc(OC)c(S(=O)(=O)n2nnc3cc(Cl)ccc32)c1,-10%,-5%,-20%,-1%,-8%,-6%
COC(=O)C1=C(c2ccc(OCc3ccccc3)cc2)C[C@@H]2CC[C@H]1N2C(=O)NCc1ccccc1OC,x,x,x,-7%,x,x
C=CCn1c(=O)[nH]c2cc(C(=O)N3CCN(c4ccc(C(C)=O)cc4)CC3)ccc2c1=O,u,3%,x,-17%,u,6.6µM*
CCC1CN(C(=O)NCc2ccccc2)c2cc(Cl)ccc2O1 (stereo not drawn),5.6µM*,-18%,-14%,7%,0%,u
COc1c(C)cc(C(=O)C2CCCN(Cc3ccc(Oc4ncccn4)cc3)C2)cc1C (stereo not drawn),u,154%,u,-7%,-4%,-29%
Cc1ccc2c(c1)-c1ncc(C(=O)c3cc(Br)ccc3O)cc1CO2,x,-34%,1.7µM*,x,1%,u
CC(C)CC(=O)NC(Nc1ccccc1F)C(Cl)(Cl)Cl (stereo not drawn),19%,-12%,-5%,-18%,-13%,10µM*
COc1ccc(C(=O)Nc2ccc(N3CCN(C)CC3)cc2)cc1,18%,-10%,107%,1%,-5%,0.093µM*
O=C(c1ccccc1Cl)N(Cc1ccco1)c1ccccn1,x,x,x,x,-3%,x
CCc1ccc2ncc3c(-c4ccc(F)cc4)nn(CC(=O)NCc4ccccc4)c3c2c1,x,x,x,x,22%,x
COc1ccc(NC(=O)c2cc(-c3ccccc3)nc3c2cnn3C(C)C)c(OC)c1,u,68%,12µM*,-6%,-7%,u
SMILES,HCV inh,AmpC inh no detg,Pf growth 48h,AMA1-RON2 inh,AmpC inh detg,Pf growth 96h
COc1ccc2c(CNC3CCC(C)CC3)c(C(=O)O)n(Cc3ccccc3)c2c1 (stereo not drawn),x,x,x,x,-7%,x
CC(=O)Nc1ccc(-c2nnn(CC(=O)c3ccc(F)cc3)n2)cc1Cl,-1%,-14%,u,-2%,-7%,13µM*
C[C@H]1[C@H](NC(=O)C(=NOC(C)(C)C(=O)O)c2csc(N)n2)C(=O)N1S(=O)(=O)O,10%,5µM*,0%,19%,4µM*,-4%
COCCCNC(=O)C(C#N)c1nc2ccccc2nc1N1CCCC1 (stereo not drawn),-2%,165%,8.3µM*,-6%,-18%,7.4µM*
CCCCCC[N+](C)(C)CCSSCC[N+](C)(C)CCCCCC,4%,22%,-1%,-4%,-11%,-1%
CCOC(=O)C1=NNC(C(=O)c2ccc(OC)cc2)C1c1ccccc1 (stereo not drawn),-12%,-16%,u,-6%,-3%,x
CCc1ccccc1NC(=O)[C@H](Cc1ccccc1)N1Cc2ccccc2C1=O,x,x,x,x,-15%,x
C/C=C(\C)C(=O)OC1CC(C)(C)C[C@H]2C3=CC[C@@H]4[C@@]5(C)CCC(O[C@@H]6O[C@@H](C(=O)O)[C@@H](O)C(O[C@@H]7OC[C@H](O)[C@@H](O)[C@@H]7O[C@@H]7OC(CO)C(O)[C@@H](O)[C@@H]7O)C6O[C@@H]6OC(CO)C(O)C(O)C6O)[C@@](C)(CO)[C@@H]5CC[C@]4(C)[C@]3(C)CC(O)[C@@]12CO (stereo partly drawn),11µM*,269%,x,-5%,x,x
COc1cccc(NS(=O)(=O)c2ccc3c(c2)CCN3C(C)=O)c1,1.6µM*,-6%,u,13%,-4%,u
COc1cc2[nH]c3c(OC)ncnc3c2cc1OC,-13%,2%,4%,7%,7%,24%
CCN(CC)c1ccc(NC(=O)C2COc3ccc(OC)cc3C2)c(C)c1 (stereo not drawn),x,x,x,x,9%,x
O=C(c1cnccn1)N(Cc1cccs1)C1(C(=O)NC2CCCCC2)CCCCC1,-26%,38%,u,0%,u,22%
NC(=S)N/N=C/c1cc([N+](=O)[O-])ccc1OCCOc1ccccc1,-19%,-30%,x,16%,u,-25%
Cc1cc(N2CCCC2)nc2ccc(NC(=S)NC(C)C)cc12,u,-14%,10µM*,5%,7%,-24%
CC(C)Oc1ccc(CN2CCc3nc(Nc4ccc5c(c4)OCCO5)ncc3C2)cc1,x,x,x,x,6%,x
CC(C)(C)c1ccc(-c2nc3c(C#N)c(-c4ccc5c(c4)OCO5)ccn3n2)cc1,u,-15%,8.3µM*,-5%,-6%,u
O=C(Nc1ccc2nc(-c3cccs3)[nH]c2c1)c1cccs1,13µM*,-41%,53%,-20%,u,x
CCC(C(=O)NCCC(C)C)n1ccc2cc(S(=O)(=O)N3CCCCC3)ccc21 (stereo not drawn),10µM*,-5%,12µM*,9%,2%,36%
